Screens deposited in PubChem BioAssay by National Center for Advancing Translational Sciences (NCATS).
The sample as a whole holds a higher share of hits than the screen did.
Vaccinia mCherry – qHTS for Stage-Specific Inhibitors of Vaccinia Orthopoxvirus: mCherry Reporter Primary qHTS; AID 720579, 2013; Vaccinia virus mCherry reporter infection, fluorescence; actives 0.63% (n = 310,000); Potency, µM (series often up to 36.5 µM), without a hit: at the top dose activity change, negative = inhibition, usual class: inhibitors; calls by dose curve; tested in A549 cells; further: potency means the concentration at half of the fitted maximal effect; on the % scale 0 is the no-effect control and ±100 the full control effect; nearly all actives have a fitted effect of over 35% in size
Cycloheximide cs – Cycloheximide Counterscreen for Small Molecule Inhibitors of Shiga Toxin. cell reporter, cycloheximide protein synthesis inhibition counterscreen. AID 2314, 2010. max response, %. actives 12% (n = 300,000); in the data active means max response mostly above about 13%, no sharp cut-off; inactive means mostly below about 14%; further: read at 38.3 µM for the half of the compounds with a filed dose; 0% is about no effect
Lassa entry inh – qHTS for Inhibitors of binding or entry into cells for Lassa Virus | Potency, µM (highest dose often 37.9 µM), for the others: top-dose activity change, negative = inhibition, hits mostly inhibitors | Lassa virus pseudotype entry inhibition, cell reporter | AID 540256, 2011 | actives 1.2% (n = 300,000); calls by dose curve; tested in HEK293 cells; further: potency means the concentration at half of the fitted maximal effect; on the % scale 0 is the no-effect control and ±100 the full control effect; nearly all actives have a fitted effect of over 50% in size
VACV Venus inh – qHTS for Stage-Specific Inhibitors of Vaccinia Orthopoxvirus: Venus Reporter Primary qHTS; actives 0.46% (n = 330,000); Vaccinia virus Venus reporter expression, fluorescence; Potency, µM (top dose mostly 36.5 µM), for the others: at the top dose activity change, negative = inhibition, hits mostly inhibitors; calls by dose curve; tested in A549 cells; further: potency means the concentration at half of the fitted maximal effect; on the % scale 0 is the no-effect control and ±100 the full control effect; nearly all actives have a fitted effect of over 30% in size
Shiga inhibitor – A qHTS for Small Molecule Inhibitors of Shiga Toxin | inhibition, % at 38.7 µM | actives 9.2% (n = 290,000) | Vero cells, Shiga toxin protein synthesis inhibition reporter; in the data active means inhibition mostly above about 28%, no sharp cut-off; inactive means mostly below about 43%; further: 0% is about no effect
Marburg entry inh – qHTS for inhibitors of binding or entry into cells for Marburg Virus; Marburg virus pseudotyped entry inhibition, cell reporter; Potency, µM (series often up to 37.8 µM), inactives show at the highest dose activity change, negative = inhibition, most hits filed as inhibitors; actives 1.8% (n = 300,000); AID 540276, 2011; calls by dose curve; tested in HEK293 cells; further: potency means the concentration at half of the fitted maximal effect; on the % scale 0 is the no-effect control and ±100 the full control effect
The depositor's hits bear a star; [ ] = remark or other dose.

How did CCOc1ccc2oc(C(=O)NC3CC(C)(C)NC(C)(C)C3)c(C)c2c1 do in these assays?
Cycloheximide cs: -1; Lassa entry inh: -13%; Shiga inhibitor: 6; Marburg entry inh: inconclusive

What do the screens show for `O=C(Nc1ccncc1)c1ccc(-c2ccccc2)cc1`?
Vaccinia mCherry: -6%; Cycloheximide cs: 36*; VACV Venus inh: inconclusive; Shiga inhibitor: 121*

Results for COc1ccc(/C=C\C(=O)O[C@@H]2C(O)C(O[C@@H]3OC(C)[C@H](O[C@@H]4OCC(O[C@H]5O[C@H](CO)[C@@H](O)C(O)C5O)C(O)C4O)C(O)C3O)[C@H](OC(=O)[C@]34CCC(C)(C)C[C@@H]3C3=CCC5[C@@]6(C)CC(O)C(O[C@@H]7OC(CO)C(O)[C@H](O)[C@H]7O)[C@@](C)(C(=O)O)C6CC[C@@]5(C)[C@]3(CO)CC4)O[C@H]2C)cc1 (stereo not given in full) ?
Vaccinia mCherry: inconclusive; VACV Venus inh: 11µM*

What do the screens show for `COc1cccc(NC(=S)N2CCC(c3ccc(C)cc3)C2)c1` (stereo not given)?
Vaccinia mCherry: inactive; Cycloheximide cs: 30*; Lassa entry inh: inconclusive; VACV Venus inh: -13%; Shiga inhibitor: 82*; Marburg entry inh: inconclusive

Results for Cc1ccc(S(=O)(=O)C/N=C(/NC(=S)N(c2ccccc2)c2ccccc2)c2ccccc2)cc1 ?
Vaccinia mCherry: -5%; Cycloheximide cs: 22*; Lassa entry inh: -7%; VACV Venus inh: -9%; Shiga inhibitor: 50*; Marburg entry inh: inconclusive

How did Cc1ccccc1C(=O)Nc1cccc(OCc2cc(=O)n3c4c(sc3n2)CCCC4)c1 do in these assays?
Vaccinia mCherry: -2%; Lassa entry inh: 13%[46.1 µM]; VACV Venus inh: -6%; Marburg entry inh: -6%[46.1 µM]

Results for Cc1ccc(-c2nn3c(=O)cc(CN4CCN(C(=O)/C=C/c5ccccc5)CC4)nc3s2)cc1 ?
Vaccinia mCherry: -8%; Lassa entry inh: inconclusive; VACV Venus inh: -7%

How did O=C(O)c1cc(O)c2c(c1)[C@H]([C@H]1c3cc(C(=O)O)cc(O)c3C(=O)c3c(O[C@@H]4O[C@H](CO)[C@@H](O)[C@H](O)[C@H]4O)cccc31)c1cccc(O[C@@H]3O[C@H](CO)[C@@H](O)[C@H](O)[C@H]3O)c1C2=O do in these assays?
Vaccinia mCherry: -10%; VACV Venus inh: 3%

How did NNCc1cccc(O)c1 do in these assays?
Vaccinia mCherry: inactive; Cycloheximide cs: 35*; VACV Venus inh: -6%; Shiga inhibitor: 102*; Marburg entry inh: 5%

How did CSc1nc(-c2ccccc2)nn1C(=O)c1ccc(C)cc1 do in these assays?
Vaccinia mCherry: -13%; Cycloheximide cs: 15*; Lassa entry inh: inconclusive; VACV Venus inh: -5%; Shiga inhibitor: 65; Marburg entry inh: 5%

Results for CCOc1cnc(-c2ccc(Cl)cc2)o1 ?
Cycloheximide cs: 39*; Lassa entry inh: 18%; VACV Venus inh: -9%; Shiga inhibitor: 86*; Marburg entry inh: inconclusive

How did CN1C(=O)NC(=O)[C@]2(Cc3ccccc3N3CCN(c4ccccc4)CC32)C1=O (stereo not given in full) do in these assays?
Vaccinia mCherry: -1%; Cycloheximide cs: 31*; Lassa entry inh: -8%; VACV Venus inh: -19%; Shiga inhibitor: 13; Marburg entry inh: -1%

How did CC1=C(CC(=O)c2ccccc2)C(=O)c2ccccc2C1=O do in these assays?
Vaccinia mCherry: inconclusive; Cycloheximide cs: 36*; Lassa entry inh: -14%; VACV Venus inh: -27%; Shiga inhibitor: 87*; Marburg entry inh: inconclusive

What do the screens show for `COc1ccc(CCN2CC(C(=O)NCc3cnn(C(C)C)c3)CCC2=O)cc1` (stereo not given)?
Vaccinia mCherry: inactive; Cycloheximide cs: 7; Lassa entry inh: 15%; VACV Venus inh: -10%; Shiga inhibitor: -1; Marburg entry inh: 11%

How did Cc1cccc(S(=O)(=O)N(C)C[C@H]2OCc3cnnn3CCCC(=O)N([C@H](C)CO)C[C@@H]2C)c1 do in these assays?
Vaccinia mCherry: -7%; VACV Venus inh: -13%

Results for Cc1cc(NC(=O)C(C)C)n(-c2nc3ccccc3s2)n1 ?
Vaccinia mCherry: inactive; Cycloheximide cs: 31*; VACV Venus inh: -16%; Shiga inhibitor: 69*

How did COc1ccc(-c2csc(NC(=O)c3ccc(OCC(=O)N4CCOCC4)c(OC)c3)n2)cc1OC do in these assays?
Vaccinia mCherry: inconclusive; Cycloheximide cs: -1; Lassa entry inh: inconclusive; VACV Venus inh: inconclusive; Shiga inhibitor: 19; Marburg entry inh: 11µM*

What do the screens show for `CC(=O)N1CCN(c2ccc(NC(=O)c3cccc(Cl)c3)cc2)CC1`?
Vaccinia mCherry: inactive; Cycloheximide cs: 31*; Lassa entry inh: 6%[46.1 µM]; VACV Venus inh: -2%; Shiga inhibitor: 73*; Marburg entry inh: inconclusive

Results for CNC(=O)C1CCC(Cn2c(=O)c3sccc3n(CC(=O)N3CCCC3)c2=O)CC1 (stereo not given) ?
Vaccinia mCherry: 2%; Lassa entry inh: -5%[46.1 µM]; VACV Venus inh: -3%

What do the screens show for `CN(C)C(=O)CSc1nc2ccc(C(=O)c3ccccc3)cc2[nH]1`?
Cycloheximide cs: 23*

What do the screens show for `COc1ccc2oc(=O)c(C(=O)Nc3ccccc3O)cc2c1`?
Cycloheximide cs: 36*; Shiga inhibitor: 46

How did O=C(NCc1cccnc1)c1cnn(-c2ncc3c(n2)-c2ccccc2CCC3)c1C1CC1 do in these assays?
Vaccinia mCherry: -16%; VACV Venus inh: -9%

Results for COc1ccc(CCNC(=O)C(=O)Nc2ccc(C)c(C)c2)cc1OC ?
Vaccinia mCherry: -13%; Lassa entry inh: 2%[46.1 µM]; VACV Venus inh: -3%

How did COc1cccc(/C=N/NC(=O)CNC(=O)c2ccc3c(c2)OCCO3)c1O do in these assays?
Vaccinia mCherry: inconclusive; Cycloheximide cs: -2; Lassa entry inh: inconclusive; VACV Venus inh: inconclusive; Shiga inhibitor: 4; Marburg entry inh: -28%

How did Cc1cccc(N2CCC(N=CN(C)C)=N2)c1 do in these assays?
Vaccinia mCherry: -15%; Cycloheximide cs: 41*; Lassa entry inh: -10%[46.1 µM]; VACV Venus inh: -10%; Shiga inhibitor: 100*; Marburg entry inh: inconclusive

What do the screens show for `O=C1N=NC(c2ccccc2)c2ccccc21` (stereo not given)?
Marburg entry inh: 1%

What do the screens show for `CCOC(=O)/C(=N\Nc1ncnc2ccccc12)c1ccc(OC)cc1`?
Vaccinia mCherry: 5%; Cycloheximide cs: 27*; Lassa entry inh: inconclusive; VACV Venus inh: 21%; Shiga inhibitor: 45; Marburg entry inh: inconclusive

Results for Cc1ccc(NS(=O)(=O)c2cccc(C(=O)NCC3CCCO3)c2)cc1 (stereo not given) ?
Vaccinia mCherry: -23%; Lassa entry inh: 10µM*; VACV Venus inh: -14%; Marburg entry inh: inconclusive

How did O=C(Nc1ccccc1C(=O)N1CCOCC1)c1cc2ccccc2o1 do in these assays?
Cycloheximide cs: -3; Shiga inhibitor: 2

How did COc1ccc(CNC(=O)c2cnn(-c3nccc(-c4ccco4)n3)c2C)cc1OC do in these assays?
Vaccinia mCherry: inconclusive; VACV Venus inh: -14%

What do the screens show for `COc1cccc(C(=O)Nc2ccc(NC(C)=O)cn2)c1`?
Vaccinia mCherry: inactive; Cycloheximide cs: 31*; Lassa entry inh: -6%; VACV Venus inh: -3%; Shiga inhibitor: 65*; Marburg entry inh: 22%
